Some test systems named below: MOLT-4 leukemia; SR leukemia; RPMI-8226 leukemia; OVCAR-8 ovarian; OVCAR-5 ovarian; OVCAR-4 ovarian; SK-OV-3 ovarian; IGROV1 ovarian; OVCAR-3 ovarian; HS 578T breast; NCI/ADR-RES ovarian; T-47D breast; BT-549 breast; MDA-MB-435 melanoma; SW-620 colon; MCF7 breast; HCT-116 colon; HCC-2998 colon; KM12 colon.
Assay in all cases: NCI-60 one-dose screen, 48 h (100 = growth as untreated, 0 = no growth, -100 = all killed)
Common to all, as to settings: 10 µM unless noted

SMILES strings stand for the structures. Compounds without any hit were thinned out: in the full panel of roughly 83,000, 20% have a hit.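 Negative percent growth values reflect cell death: -40 means 40% of the cells present at the start died, and -100 means all died.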 Unmarked numbers belong to inactive results. Active and inactive are the calls of the source. The calls were made as follows: active = growth percent below 10; inactive = the rest.

Take `CC[C@H](C)[C@H](NC(=O)[C@H]1CCCCN1C)C(=O)N(C)[C@H](C[C@@H](OC(C)=O)c1cccc(C(=O)N[C@@H](Cc2ccccc2)C[C@H](C)C(=O)O)n1)C(C)C`: the growth in the test on MOLT-4 leukemia is 17.8%; in the test on SR leukemia, 18%; in the test on RPMI-8226 leukemia, 22.7%; with OVCAR-8 ovarian it was 17.7%; in the test with OVCAR-5 ovarian it was 52%; in the test with OVCAR-4 ovarian, 34.7%. Also, the growth with SK-OV-3 ovarian is 8.71% (active); in the test with IGROV1 ovarian, 25.7%; in the test with OVCAR-3 ovarian, -27.7% (active); with HS 578T breast, 28.1%; in the test with NCI/ADR-RES ovarian, 15.6%; in the test with T-47D breast it was 66.8%. Further, the growth in the test on BT-549 breast was -18.7% (active); with MDA-MB-435 melanoma, -48.8% (active); in the test with SW-620 colon it was 28.3%; in the test on MCF7 breast it was 14.7%; in the test on HCT-116 colon it was -0.292% (active); with HCC-2998 colon, 17.1%. Further, the growth with KM12 colon was -6.52% (active).

Consider `CC1=C(CCCOC(=O)[C@H](N)CC(C)C)C2=C(C)C3(CC3)[C@@](C)(O)C(=O)C2=C1`, for which the growth in the test on MOLT-4 leukemia was 80%; in the test with SR leukemia it was 95.1%; in the test on RPMI-8226 leukemia, 90%; with OVCAR-8 ovarian, 3.99% (active); in the test with OVCAR-5 ovarian it was 22.8%; with OVCAR-4 ovarian, 4.85% (active). In addition, the growth in the test with SK-OV-3 ovarian is -18.1% (active); with IGROV1 ovarian, 2.81% (active); in the test on OVCAR-3 ovarian, -14% (active); in the test with HS 578T breast, 79%; in the test on NCI/ADR-RES ovarian it was 3.96% (active); in the test with T-47D breast it was 5.21% (active). The growth in the test on BT-549 breast is -9.68% (active); in the test with MDA-MB-435 melanoma, 69.8%; with SW-620 colon, 87.1%; with MCF7 breast, 37.8%; in the test with HCT-116 colon it was 9.3% (active); with HCC-2998 colon it was 0.215% (active). In the test on KM12 colon, the growth is 79.8%.

For `COc1ccc(O)c(CNC(=O)CN2CCCC2=O)c1`, the growth with MOLT-4 leukemia is 101%; with SR leukemia, 98.5%; with RPMI-8226 leukemia it was 99.4%; in the test on OVCAR-8 ovarian, 106%; in the test on OVCAR-5 ovarian it was 95.1%; in the test with OVCAR-4 ovarian it was 103%. The growth is 112% in the test with SK-OV-3 ovarian; 104% with IGROV1 ovarian; 103% in the test with OVCAR-3 ovarian; 94% with HS 578T breast; 97.8% with NCI/ADR-RES ovarian; 99.4% in the test with T-47D breast. For the same compound, the growth with BT-549 breast is 98.7%; with MDA-MB-435 melanoma, 101%; in the test on SW-620 colon it was 101%; in the test with MCF7 breast it was 102%; in the test with HCT-116 colon, 98.8%; with HCC-2998 colon it was 98.6%. Moreover, the growth in the test with KM12 colon is 101%.

Take `O=C(CCCCCNC1=CC(=O)c2ccccc2C1=O)NCCC[Te]c1ccccc1`: the growth in the test on MOLT-4 leukemia is 29.7%; with SR leukemia it was 38.3%; with RPMI-8226 leukemia, 10.5%; with OVCAR-8 ovarian, 8.94% (active); with OVCAR-5 ovarian, -37% (active); in the test on OVCAR-4 ovarian, -44.8% (active). For the same compound, the growth with SK-OV-3 ovarian is -39.6% (active); in the test on IGROV1 ovarian it was -24% (active); in the test on OVCAR-3 ovarian, -43.8% (active); in the test with HS 578T breast it was -9.34% (active); with NCI/ADR-RES ovarian it was -0.191% (active); with T-47D breast it was -60.5% (active). The growth was -27.7% (active) in the test with BT-549 breast; -15.5% (active) with MDA-MB-435 melanoma; -7.07% (active) in the test on SW-620 colon; 4.88% (active) in the test with MCF7 breast; -51% (active) with HCT-116 colon; -48.7% (active) in the test on HCC-2998 colon. The growth in the test with KM12 colon was -41.6% (active).

As for `O=NN1CCCc2cccc(O)c21`, the growth was 51.8% with MOLT-4 leukemia; 1.91% (active) with SR leukemia; 44.5% in the test on RPMI-8226 leukemia; 24% in the test on OVCAR-8 ovarian; 115% with OVCAR-5 ovarian; 63.7% with OVCAR-4 ovarian. Also, the growth in the test on SK-OV-3 ovarian was 38.8%; with IGROV1 ovarian it was 44.4%; with OVCAR-3 ovarian, 49.6%; in the test with HS 578T breast it was 46.3%; in the test on NCI/ADR-RES ovarian, 32.5%; in the test with T-47D breast, 77.2%. The growth was 54.2% with BT-549 breast; 52.1% in the test with MDA-MB-435 melanoma; 44.1% in the test with SW-620 colon; 27.2% with MCF7 breast; 21.7% with HCT-116 colon; 55.7% with HCC-2998 colon. For the same compound, the growth in the test on KM12 colon is 68.4%.

Regarding `COC(=O)[C@@H](C)C[C@H](Cc1ccccc1)NC(=O)c1nc([C@@H](C[C@H](C(C)C)N(C)C(=O)[C@@H](NC(=O)[C@H]2CCCCN2C)C(C)C)OC(C)=O)sc1C(C)C`, the growth is 5.59% (active) in the test with MOLT-4 leukemia; 3.18% (active) in the test on SR leukemia; 20.5% in the test on RPMI-8226 leukemia; 2.95% (active) in the test with OVCAR-8 ovarian; 27.1% in the test on OVCAR-5 ovarian; 41.6% in the test on OVCAR-4 ovarian. In addition, the growth in the test on SK-OV-3 ovarian is 26.8%; in the test on IGROV1 ovarian, 19.8%; with OVCAR-3 ovarian, -22.9% (active); with HS 578T breast, 4.24% (active); with NCI/ADR-RES ovarian, 8.7% (active); in the test with T-47D breast it was 53.1%. In addition, the growth in the test with BT-549 breast is -35.6% (active); in the test on MDA-MB-435 melanoma, -46.8% (active); in the test on SW-620 colon, 24.9%; in the test with MCF7 breast, 18.3%; with HCT-116 colon it was -5.54% (active); with HCC-2998 colon, 3.15% (active). The growth in the test with KM12 colon was 1.85% (active).

As to `CC(=O)[O][Hg][O]C(C)=O`, the growth with MOLT-4 leukemia was 84.8%; in the test with SR leukemia, 11.9%; in the test on RPMI-8226 leukemia, 90.1%; with OVCAR-8 ovarian, 98.7%; in the test on OVCAR-5 ovarian it was 115%; in the test on OVCAR-4 ovarian, 94.3%. Further, the growth in the test on SK-OV-3 ovarian was 97.8%; with IGROV1 ovarian, 53.2%; in the test with OVCAR-3 ovarian, 34.5%; with HS 578T breast it was 106%; with NCI/ADR-RES ovarian, 108%; in the test on T-47D breast, 52.9%. For the same compound, the growth was 103% in the test with BT-549 breast; 85.7% in the test on MDA-MB-435 melanoma; 85.6% in the test with SW-620 colon; 55.9% with MCF7 breast; 95.7% with HCT-116 colon; 120% in the test with HCC-2998 colon. Moreover, in the test on KM12 colon, the growth is 87.5%.

As to `COP(=S)(N1CC1)N1CC1`, the growth was 101% with MOLT-4 leukemia; 89.9% in the test on SR leukemia; 104% with RPMI-8226 leukemia; 135% in the test with OVCAR-8 ovarian; 95.9% with OVCAR-5 ovarian; 111% in the test with OVCAR-4 ovarian. Besides, the growth in the test on SK-OV-3 ovarian was 110%; in the test on IGROV1 ovarian it was 106%; with OVCAR-3 ovarian, 113%; in the test on HS 578T breast, 121%; in the test on NCI/ADR-RES ovarian, 103%; in the test on T-47D breast, 94.8%. Also, the growth was 118% in the test on BT-549 breast; 105% in the test on MDA-MB-435 melanoma; 103% with SW-620 colon; 102% with MCF7 breast; 109% with HCT-116 colon; 105% with HCC-2998 colon. Moreover, the growth with KM12 colon is 116%.

For the origin of these results see PubChem BioAssay (NCI).
